Screens deposited in PubChem BioAssay by several laboratories.
PriA SSB inh = K. pneumoniae PriA-SSBct interaction inhibition; inhibition, % at 33 µM; hit rate 0.6% among 430,000; AlphaScreen SSBct-PriA binding, biotinylated peptide; in the data active = inhibition mostly above about 37%, no sharp cut-off; inactive = mostly below about 20%
MazF activator = activators of E. coli MazEF toxin-antitoxin RNase; activation, % at 20 µM; hit rate 0.32% among 350,000; FAM/BHQ RNA-DNA oligo cleavage fluorescence, 5 h; in the data active = activation above about 50%
Target sequence (P0AE70 whole entry, looked up): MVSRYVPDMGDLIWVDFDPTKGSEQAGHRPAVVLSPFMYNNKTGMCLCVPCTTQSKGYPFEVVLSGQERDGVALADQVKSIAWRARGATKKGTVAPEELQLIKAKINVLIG
BJeLR viability = BJeLR cell viability loss; AID 1554; BJeLR (HRASV12) viability, CellTiter-Glo ATP luminescence, 48 h; inhibition, % (concentration not given with the values); hit rate 0.17% among 300,000; in the data active = inhibition above about 50%
Sa ugtP lethal = kills S. aureus RN4220 lacking UgtP | S. aureus RN4220 ugtP deletion, OD600 growth, 16 h | growth inhibition, % (no concentration beside the values) | hit rate 0.54% among 330,000; in the data active = growth inhibition above about 68%
RN4220 kill = S. aureus RN4220 growth inhibition. OD600, 16 h. inhibition, % (concentration not given with the values). hit rate 0.33% among 330,000; in the data active = inhibition above about 85%
A number is an active result; . = inactive; / = not tested or not shown; + = active, no number. Only some compounds are listed: those with a hit (about 1.2% of all), similar ones and a draw of the others.

SMILES | PriA SSB inh | MazF activator | BJeLR viability | Sa ugtP lethal | RN4220 kill
CCOc1cccc(/C=N/Nc2ccc(S(=O)(=O)N(CC)CC)cn2)c1O | / | . | 51.6 | / | /
C#CC[N+]1(CC#Cc2cccc(C)c2)CCCCC1 | . | . | . | . | .
COc1ccc(NC(=O)CSc2nccn2-c2cccc(C(=O)NCc3ccco3)c2)c(OC)c1 | . | / | / | / | /
COc1ccc(C2=NN(C(C)=O)CC2c2cccc([N+](=O)[O-])c2)cc1 (stereo unspecified) | . | . | . | . | .
COc1ccc(NC2=CC(c3ccc(F)cc3)N(c3ccc(OC)cc3)C2=O)cc1 (stereo unspecified) | . | . | . | . | .
Cc1c(NC(=S)N/N=C/c2cc([N+](=O)[O-])ccc2O)c(=O)n(-c2ccccc2)n1C | / | . | . | / | /
O=S(=O)(Cc1ccco1)C1CCN(S(=O)(=O)c2ccccc2F)CC1 | 83.0 | / | / | / | /
Cc1ccc(Oc2nnc(-c3ccccc3)c3ccccc23)cc1 | . | . | . | 90 | .
CC(C)(C)c1nnc(NN=Cc2ccccc2O)n(N)c1=O | . | / | / | . | .
CC1C=C[C@](Cc2ccccc2)(C(=O)NCCc2c[nH]c3ccccc23)N1C(=O)c1ccccc1 (stereo partly specified) | / | / | / | . | .
CN(C)CCN(C(=O)c1ccc(S(=O)(=O)N2CCCC2)cc1)c1nc2c(Cl)cccc2s1 | . | / | / | / | /
CSc1nnc(N2C(=O)C(O)=C(C(=O)c3ccco3)C2c2ccccc2)s1 (stereo unspecified) | . | 54 | . | . | .
Cc1ccc2[nH]c(O)c(N=Nc3ccccc3C)c2c1 | . | . | . | . | .
CCOc1ccc(N=c2cc(-c3ccc(OC)cc3)oc3ccccc23)cc1 | 39 | . | . | . | .
C/C(=N\NC(=O)c1cc(C)nc2ccccc12)c1ccccn1 | / | . | / | / | /
COc1cc2nc(N(CCCN(C)C)C(=O)c3ccc(S(=O)(=O)N4CCc5ccccc5C4)cc3)sc2cc1OC | . | . | . | . | .
Cc1nc(NC(=O)c2cccc(-c3cc4ccccc4oc3=O)c2)ccc1Br | . | 84 | . | . | .
Cc1ccc(C(=O)Nc2cccc([N+](=O)[O-])c2)cc1S(=O)(=O)Nc1cccc(C(=O)O)c1 | . | . | . | 94 | .
O=C(CSc1ncccn1)Nc1cc(Cl)ccc1[N+](=O)[O-] | . | . | . | . | .
CCc1ccc(/C=C2/SC(=S)N(CCC(=O)NCCCN3CCOCC3)C2=O)cc1 | . | . | 105.7 | . | .
O=C(CCCn1c(=O)[nH]c2cc(Cl)ccc2c1=O)NC1CCCCCCC1 | . | . | . | . | .
O=C(Nc1cccc2[nH]ncc12)NS(=O)(=O)c1ccccc1 | . | . | . | . | .
COc1ccc(CCN(C(=S)Nc2ccccc2)C2CC(=O)N(c3ccccc3)C2=O)cc1 (stereo unspecified) | . | . | . | . | .
COc1ccc(OC)c(-c2cc(C3CCN(c4ncccc4[N+](=O)[O-])CC3)[nH]n2)c1 | 65 | . | . | . | .
O=[N+]([O-])c1ccc(N2CCCC2)cc1N1CCN(c2ccccc2)CC1 | 84 | / | / | / | /
SMILES | PriA SSB inh | MazF activator | BJeLR viability | Sa ugtP lethal | RN4220 kill
Cn1c(-c2ccc(Br)cc2)cnc1SCc1ccccc1 | 67.0 | / | / | / | /
CCOC(=O)Cc1c(Sc2ccccc2)c2ccccc2n1C | . | . | . | 95 | .
CCOC(=O)c1cc2c(=O)n3ccccc3nc2n(Cc2ccc(Cl)cc2)c1=N | . | + | / | . | .
Cc1ccc(C)c(S(=O)(=O)NCc2nn(CCN3CCCC3)c(=O)c3ccccc23)c1 | . | / | / | / | /
Clc1cnc(NN=Cc2cccs2)c(Cl)c1 | . | / | / | . | .
C=CCn1c(SCC(=O)NC2CC2)nc2ccccc2c1=O | . | . | / | . | .
Cc1cc2cc(CNC(=S)NC3CCCCC3)ccc2n1C | 59 | . | . | . | .
Nc1ccc2c(c1)C(=O)C(=O)c1ccccc1-2 | . | . | 114 | 98 | 98
CC(=NNc1nc2ccccc2o1)c1cc2ccccc2cn1 | 41 | . | / | / | /
COc1ccc(N=c2cc(-c3ccc(OC)cc3)oc3ccccc23)cc1 | 53 | . | . | / | /
c1ccc(-c2cn(C[C@H]3CC[C@H](Cn4cc(-c5ccccn5)nn4)O3)nn2)nc1 | 109 | . | . | / | /
O=c1c2sccc2nc(SCc2cccc(C(F)(F)F)c2)n1Cc1ccco1 | . | / | / | / | /
O=C(Nc1ccc(Cl)c(Cl)c1)C1=Cc2ccccc2OC1 | . | . | . | 98 | 86
NC[C@H](Cc1ccccc1)NCCCCC1CCCCC1 | . | . | / | / | /
O=C(O)c1ccc(C2CCCCC2)cn1 | 116 | . | . | . | .
COC(=O)c1sc(C(C)(C)C)cc1CSc1ccccc1 | . | . | . | 84 | .
COc1ccc(C(=O)OCC(=O)Nc2ccc(N3CCOCC3)cc2)cc1OC | . | . | / | . | .
CCN1c2ccccc2N(C)C1(C)c1ccccc1 (stereo unspecified) | . | . | / | / | /
Cc1noc(C)c1C(=O)N1CCN(c2ccc(-c3noc(C(C)C)n3)cn2)CC1 | . | / | / | / | /
O=C(Cc1csc(Nc2ccccc2)n1)Nc1ccc2c(c1)OCCO2 | . | / | / | / | /
CN(c1ccccc1)S(=O)(=O)c1ccc(C(=O)Nc2nc(-c3ccccn3)cs2)cc1 | 52 | / | / | / | /
COc1ccc(OCc2n(CC(=O)OC3CC(C)CCC3C(C)C)c3ccccc3[n+]2C)cc1 (stereo unspecified) | . | . | . | 100 | 101
CCCNC1CCS(=O)(=O)C1 (stereo unspecified) | . | . | . | . | .
Cn1cncc1C#Cc1ccc2cc(C3(O)CCCCC3)oc(=O)c2c1 | . | 76.3 | / | . | .
Oc1[nH]c(N=C2N=c3ccccc3=N2)c2ccccc12 | . | 56 | 54 | . | .
SMILES | PriA SSB inh | MazF activator | BJeLR viability | Sa ugtP lethal | RN4220 kill
O=C1c2cccc3c(N4CCOCC4)c([N+](=O)[O-])cc(c23)C(=O)N1c1cccc2ccccc12 | . | . | . | 97.5 | 95.2
COc1ccc(OC)c(-c2cc(C(=O)NCc3ccc(Cl)cc3)no2)c1 | . | . | . | . | .
O=[N+]([O-])c1cccc(COc2ccc(CN3CCCC3)cc2)c1 | . | . | / | / | /
NC(N)=NN=Cc1ccc(OCc2ccccc2)c(OCc2ccccc2)c1 | . | / | / | 101 | 101
CN(C)c1ccc(C(=NO)c2ccccc2)cc1 | . | / | / | . | .
NC(=O)c1cc2ccc(O)cc2oc1=NCc1ccccc1 | . | 785 | . | . | .
COc1ccccc1C(=O)N1CCN(c2nccn2-c2ccc(C)cc2)CC1 | . | / | / | / | /
O=C(Nc1ccccc1)c1ccc(Nc2c([N+](=O)[O-])cc([N+](=O)[O-])c3ccccc23)cc1 | . | . | . | / | /
Nc1c(C(=O)Nc2nccs2)sc2nc(-c3cccs3)cc(C(F)(F)F)c12 | . | 114.8 | . | . | .
Cc1nn(-c2ccccc2)c(N)c1N=Nc1ccccc1 | . | . | . | . | .
CCOC(=O)c1ccc(NC(=O)C2(c3ccc(OC)cc3)CCOCC2)cc1 | . | 60.5 | . | . | .
CC(=NNc1cccc(C(F)(F)F)c1)c1ccc(O)cc1 | . | / | / | . | .
Brc1cc2cccnc2c2ncccc12 | 151.0 | / | / | / | /
O=C(O)c1ccccc1NSc1ccccc1[N+](=O)[O-] | . | . | . | . | .
COc1cccc2c1C(=O)c1c(O)c3c(c(O)c1C2=O)C[C@](O)(C(C)=O)C[C@H]3O[C@@H]1C[C@@H](N)[C@@H](O)[C@@H](C)O1 | . | . | 68 | / | /
O=C(COC(=O)c1cccc([N+](=O)[O-])c1)c1ccc2c(c1)OCO2 | / | / | . | / | /
O=C(NN=C/C=C/c1ccco1)c1ccccc1Cl | . | / | / | . | .
